{"source": "PubChem BioAssay AID504840", "about": "(Johns Hopkins Ion Channel Center, 2011)", "note": "Screen size: about 1,500 compounds; about 890 (59%) were called active. The set was probably picked from earlier hits. Only a sample is shown. Measured potencies and affinities stand elsewhere. Values without a mark were called inactive.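 How the source made its calls: active means inhibition of the choline-evoked signal at any tested dose together with a fitted dose-response curve; inactive means no inhibition at any dose or no curve.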", "data": [{"molecular_target": "High affinity choline transporter 1 (Homo sapiens) (UniProt Q9GZV3)", "sequence (Q9GZV3 whole entry, looked up)": "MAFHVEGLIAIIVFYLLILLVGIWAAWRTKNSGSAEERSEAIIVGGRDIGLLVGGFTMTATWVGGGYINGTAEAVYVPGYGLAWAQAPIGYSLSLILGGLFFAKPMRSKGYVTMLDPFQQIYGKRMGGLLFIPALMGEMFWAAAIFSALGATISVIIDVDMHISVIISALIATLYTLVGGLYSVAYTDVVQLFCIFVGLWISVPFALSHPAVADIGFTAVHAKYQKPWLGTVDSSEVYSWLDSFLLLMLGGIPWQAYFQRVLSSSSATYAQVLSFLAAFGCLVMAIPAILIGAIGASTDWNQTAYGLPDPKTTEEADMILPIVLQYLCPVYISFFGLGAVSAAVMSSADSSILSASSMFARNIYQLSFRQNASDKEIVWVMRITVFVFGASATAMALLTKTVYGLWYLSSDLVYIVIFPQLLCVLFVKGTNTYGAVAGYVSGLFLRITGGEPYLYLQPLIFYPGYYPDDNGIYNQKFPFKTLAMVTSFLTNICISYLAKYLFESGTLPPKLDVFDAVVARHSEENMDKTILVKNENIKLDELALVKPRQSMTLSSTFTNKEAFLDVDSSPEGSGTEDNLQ", "assay": "CHT inhibitors, dose response, cell-based, 5-point CRC, membrane potential dye (AID 504840);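 further: 0% = buffer-only response and 100% = EC90 choline response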", "details": "HEK293-CHT, choline-induced depolarization, CHT with LV-to-AA double alanine mutation; series mostly up to 37 µM; inhibition: at the top concentration", "units": {"inhibition": "%"}, "values": [{"smiles": "C/C(=N\\NC(=O)c1ccccc1O)C1C(=O)c2ccccc2C1=O", "inhibition": 77.1}, {"smiles": "COC(=O)C1CN(C(=O)C(C)Oc2ccccc2Cl)c2ccccc2O1", "note": "(stereo unspecified)", "inhibition": 12.4}, {"smiles": "CC(NC(=O)Cn1nc(-c2ccccc2)c2ccccc2c1=O)c1ccccc1", "note": "(stereo unspecified)", "inhibition": 21.8}, {"smiles": "O=c1c2cc(Br)ccc2nc(-c2cccc(C(F)(F)F)c2)n1O", "inhibition": 67.9}, {"smiles": "CCn1c(SCC(=O)N=Nc2c(O)[nH]c3ccccc23)nc2ccccc21", "inhibition": 49.4}, {"smiles": "OC(CNCC#Cc1ccccc1)c1ccccc1", "note": "(stereo unspecified)", "inhibition": 52.2}, {"smiles": "O=C(C1CCCN(c2ncnc3c2nc2n3CCCCC2)C1)N1CCN(c2cccc(Cl)c2)CC1", "note": "(stereo unspecified)", "inhibition": 27.1}, {"smiles": "COc1ccc(Cl)cc1NC(=O)C1CCCN(c2ncnc3c2nc2n3CCCCC2)C1", "note": "(stereo unspecified)", "inhibition": 31.4}, {"smiles": "O=C(Nc1cc(F)ccc1F)C1CCCN(c2ncnc3c2nc2n3CCCCC2)C1", "note": "(stereo unspecified)", "inhibition": 79.4}, {"smiles": "Cc1ccc(N2CCN(C(=O)C3CCCN(c4ncnc5c4nc4n5CCCCC4)C3)CC2)c(C)c1", "note": "(stereo unspecified)", "inhibition": 39.4}, {"smiles": "O=C(c1cccs1)C1C(c2ccc(Br)cc2)NC(=S)NC1(O)C(F)(F)F", "note": "(stereo unspecified)", "inhibition": 32.4}, {"smiles": "COc1ccc(Cl)c2sc(N(CCN(C)C)C(=O)c3ccc4c(c3)OCCO4)nc12", "inhibition": 54.8}, {"smiles": "Cc1[nH]n(-c2ccccc2)c(=O)c1N=Nc1c(O)cc(S(=O)(=O)N(C)C)c2ccccc12", "inhibition": 66.8}, {"smiles": "COc1cccc(N2CCN(c3ncnc4c3[nH]c3ccc(F)cc34)CC2C)c1", "note": "(stereo unspecified)", "inhibition": 20.5}, {"smiles": "COCCNc1c2c(nc3c(-c4ccccc4)c(C)nn13)CCCC2", "inhibition": 52.6}, {"smiles": "CN1CCN(Cc2ccc(Sc3ccc(Cl)cc3)c([N+](=O)[O-])c2)CC1", "inhibition": 30.8}, {"smiles": "CCOC(=O)N1CCN(C(=O)CCCn2c(=S)[nH]c3ccc(Br)cc3c2=O)CC1", "inhibition": 57.2}, {"smiles": "CC1=NN(C(=O)c2ccc(Br)cc2)C(O)(C(F)(F)OC(F)(F)F)C1", "note": "(stereo unspecified)", "inhibition": 81.8}, {"smiles": "O=C(Nc1ccccc1O)c1ccccc1O", "inhibition": 55}, {"smiles": "CCc1nc(NCc2ccccn2)c2oc3ccccc3c2n1", "inhibition": 24.3}, {"smiles": "O=C1c2ccccc2C(=O)c2c(Nc3ccc(CCO)cc3)ccc(O)c21", "inhibition": 20.2}, {"smiles": "COc1cc(C(CCN2CCCC(C)C2)c2c(OC)cc(OC)c3c(-c4ccccc4)cc(=O)oc23)cc(OC)c1OC", "note": "(stereo unspecified)", "inhibition": 60.4}, {"smiles": "O=C(CCCSc1nc2ccccc2[nH]1)N1CCN(c2ccccc2)CC1", "inhibition": 34.3}, {"smiles": "CN1CCN(c2ccc(S(=O)(=O)N3CCCCC3)cc2NC(=O)CSCc2ccccc2)CC1", "inhibition": 52}, {"smiles": "Cc1cc(C)nc(SCc2cc(=O)c(OC(=O)c3ccc(S(=O)(=O)N4CCCC4)cc3)co2)n1", "inhibition": 64.7}, {"smiles": "CC(C)[C@H](NC(=O)c1ccccc1)C(=O)OCC(=O)c1ccc2c(c1)NC(=O)CO2", "inhibition": 52.6}, {"smiles": "O=C(CCl)N(c1ccc(Cl)cc1)c1c[nH]c2ccccc12", "inhibition": 37.7}, {"smiles": "O=C(Nc1cc([N+](=O)[O-])ccc1O)c1cccc([N+](=O)[O-])c1", "inhibition": 90}, {"smiles": "Oc1ccc(-c2nc(-c3ccc(O)c(O)c3)cs2)cc1", "inhibition": 53.7}, {"smiles": "Cc1cccc2sc(N(CCCN(C)C)C(=O)c3ccc(Cl)s3)nc12", "inhibition": 74.2}, {"smiles": "Cc1oc(C(=O)O)cc1COc1ccc2c3c(c(=O)oc2c1C)CCC3", "inhibition": 41.9}, {"smiles": "O=[N+]([O-])c1ccc(O)c(/C=N/NC2=NS(=O)(=O)c3ccccc32)c1", "inhibition": 16.4}, {"smiles": "O=c1c2cc(NC(=S)NC3CCCCC3)ccc2nc2n1CCCCC2", "inhibition": 47.6}, {"smiles": "c1cc(Nc2ncnc3sccc23)cc(-c2nnc3n2CCCCC3)c1", "inhibition": 24.7}, {"smiles": "CCCn1c(=O)c2c(nc3n2CCCN3CCc2ccc(OC)c(OC)c2)n(C)c1=O", "inhibition": 29.8}, {"smiles": "O=C(NNc1ccc(C(F)(F)F)cc1[N+](=O)[O-])c1ccc(NS(=O)(=O)c2ccc(F)cc2)cc1", "inhibition": 51.3}, {"smiles": "O=C(NNc1nc(-c2ccccc2)cs1)c1ccc(F)cc1", "inhibition": 28.9}, {"smiles": "O=C(NCc1nc(-c2ccccc2)cs1)c1ccccc1", "inhibition": 21.2}, {"smiles": "C=CCNC(=O)c1onc(CSc2ccc(C(C)C)cc2)c1C(=O)O", "inhibition": 30.3}, {"smiles": "CC(=O)C(Sc1nn(C)c(=S)s1)C(=O)Nc1ccccc1", "note": "(stereo unspecified)", "inhibition": 29.4}, {"smiles": "CN1CCN(CCOCCOc2ccc(Br)cc2Cl)CC1", "inhibition": 45.8}, {"smiles": "CCOc1cc(/C=C2\\N=C(SC)SC2=O)cc([N+](=O)[O-])c1OC(C)=O", "inhibition": 33.6}, {"smiles": "COC(=O)C(C)Sc1nc2c(c(=O)[nH]c(=O)n2C)n1CCC(C)C", "note": "(stereo unspecified)", "inhibition": 72.7}, {"smiles": "O=S(=O)(Nc1nc(-c2ccccc2)cs1)c1cccc(C(F)(F)F)c1", "inhibition": 42.7}, {"smiles": "O=C(Nc1nc(-c2ccccc2)cs1)c1ccc(=O)[nH]c1", "inhibition": 6.87}, {"smiles": "N#Cc1ccc(C2=NC(C(F)(F)F)(C(F)(F)F)c3c(n(Cc4ccco4)c(=O)[nH]c3=O)N2)cc1", "inhibition": 39.9}, {"smiles": "O=C(Nc1ccc(S(=O)(=O)NC2=NCCCCC2)cc1)C1COc2ccccc2O1", "note": "(stereo unspecified)", "inhibition": 62.6}, {"smiles": "O=C(CC1C(=O)NCCN1C(=O)Nc1ccccc1)Nc1cc(Cl)cc(Cl)c1", "note": "(stereo unspecified)", "inhibition": 76.1}, {"smiles": "CCCCc1cc(=O)oc2cc(O)cc(O)c12", "inhibition": 64.4}, {"smiles": "CN1CCN(CC(=O)Nc2nc(-c3c[nH]c4ccccc34)cs2)CC1", "inhibition": 53.4}, {"smiles": "Nc1cc(N2CCCCCC2)c2nonc2c1[N+](=O)[O-]", "inhibition": 29.7}, {"smiles": "O=C(NNc1ccc([N+](=O)[O-])cc1[N+](=O)[O-])c1ccco1", "inhibition": 22.7}, {"smiles": "COc1ccc2c(c1)c(C(O)CN1CCC(Cc3ccccc3)CC1)c(C)n2C", "note": "(stereo unspecified)", "inhibition": 55.5}, {"smiles": "CC1(C)c2cc(Cl)ccc2-n2c1cc(O)c(-c1ccccc1)c2=O", "inhibition": 52.8}, {"smiles": "CCOC(=O)c1c(CCl)nc2ccccc2c1C", "inhibition": 36.3}, {"smiles": "CCCCCn1c(CCNC(=O)CCC)nc2ccccc21", "inhibition": 29}, {"smiles": "Cc1occc1C(=O)NNC(=S)NC(=O)COc1ccc(Cl)cc1Cl", "inhibition": -0.912}, {"smiles": "Cc1occc1C(=O)NNS(=O)(=O)c1ccc([N+](=O)[O-])cc1", "inhibition": 27.5}, {"smiles": "O=C(O)c1ccccc1-c1ccccc1C(=O)Nc1ccc(-c2nc3cc(Cl)ccc3o2)cc1", "inhibition": 65.3}, {"smiles": "Cc1cccc(N2CCN(C(=O)C3CCN(c4ncnc5c4nc4n5CCCCC4)CC3)CC2C)c1", "note": "(stereo unspecified)", "inhibition": 52.8}, {"smiles": "CCn1c(SCC(=O)c2ccccc2)nnc1-c1cccs1", "inhibition": 35}, {"smiles": "CCC(Sc1nnc(-c2ccc(C)c(Cl)c2)n1CC)C(=O)Nc1nccs1", "note": "(stereo unspecified)", "inhibition": 44.4}, {"smiles": "Cc1c(O)ccc(/C(Cc2ccc3ccccc3n2)=N\\N)c1O", "inhibition": 12.5}, {"smiles": "C=CCNc1nc(SCC=C)nc2ccsc12", "inhibition": 97.9}, {"smiles": "N#C/C(=C(/O)CCl)c1nc(-c2ccccc2)cs1", "inhibition": 86.7}, {"smiles": "O=C(c1cccc(Oc2ccc([N+](=O)[O-])cc2Cl)c1)N1CCCCC1", "inhibition": 39}, {"smiles": "COc1ccc(Nc2nc3ccccc3n2C)cc1", "inhibition": 50.8}, {"smiles": "O=C(Nc1ccc(Br)cc1Cl)Nn1cnnc1", "inhibition": 45.4}, {"smiles": "S=C(NCc1ccccn1)Nc1ccc(Cl)cc1Cl", "inhibition": 33.7}, {"smiles": "O=C(NC1CCCCC1)C(c1ccc2ncccc2c1)N(Cc1ccc(F)cc1)C(=O)c1ccc2c(c1)OCCO2", "note": "(stereo unspecified)", "inhibition": 42.8}, {"smiles": "O=C(NCCc1ccc2c(c1)OCCO2)c1cc2ccccc2o1", "inhibition": 39.6}, {"smiles": "COc1ccc(CN(C(=O)c2cccs2)C(C(=O)NC2CCCCC2)c2ccc3ncccc3c2)cc1", "note": "(stereo unspecified)", "inhibition": 63}, {"smiles": "COc1ccc(CN(C(=O)c2ccc3c(c2)OCCO3)C(C(=O)NC2CCCCC2)c2ccc3ncccc3c2)cc1", "note": "(stereo unspecified)", "inhibition": 76.3}, {"smiles": "NC1=NC2(CCCCCC2)n2c(nc3ccccc32)N1", "inhibition": 81.2}, {"smiles": "Cc1ccc(-c2csc3ncn(CC#N)c(=O)c23)cc1", "inhibition": 39.8}, {"smiles": "CC1=C(C(=O)Nc2cccc(C(=O)NC3CCCC(C)C3C)c2)SCCO1", "note": "(stereo unspecified)", "inhibition": 47.5}, {"smiles": "Cc1ccc(NNC(=O)c2cccs2)cc1Cl", "inhibition": 54.2}, {"smiles": "Cc1ccc(Nc2cc(C(=O)NCCCN3CCOCC3)c3ccccc3n2)cc1C", "inhibition": 52.7}, {"smiles": "CCNc1nc2[nH]c(=O)c3c(c2s1)OC(N)=C(C#N)C3c1ccc(C)cc1", "note": "(stereo unspecified)", "inhibition": 46.1}, {"smiles": "Cc1noc(C)c1COC(=O)c1ccc(F)c(S(=O)(=O)N2CCCCC2)c1", "inhibition": 32.3}, {"smiles": "CCc1nnc(NC(=O)c2cc(S(=O)(=O)N(CC)CC)ccc2Cl)s1", "inhibition": 49.4}, {"smiles": "CC[N+]1(CC)CC2=Cc3c(ccc4ccccc34)CC2C1", "note": "(stereo unspecified)", "inhibition": 54.8}, {"smiles": "O=C(CN1CCN(Cc2ccc(Cl)cc2)CC1)N1CCc2ccccc21", "inhibition": 43}, {"smiles": "CCc1ccc(NCc2nc(-c3ccccc3)no2)cc1", "inhibition": 39.8}, {"smiles": "Cc1ccc(-c2noc(CNc3ccccc3)n2)cc1", "inhibition": 48.7}, {"smiles": "O=C(CCCN1C(=O)CSc2ncccc21)N1CCN(c2cccc(C(F)(F)F)c2)CC1", "inhibition": 88.7}, {"smiles": "CC(C)c1cc(C(=O)N2CCCC(CCC(=O)N3CCN(c4ccccn4)CC3)C2)no1", "note": "(stereo unspecified)", "inhibition": 43.1}, {"smiles": "COC(=O)c1ccc(C(=O)N2CCCC(Nc3ccc(C(C)C)cc3)C2)nc1", "note": "(stereo unspecified)", "inhibition": 38.6}, {"smiles": "O=C(c1cc(COc2ccc(F)cc2Cl)on1)N1CCC(c2ccncc2)CC1", "inhibition": 57.7}, {"smiles": "CCN(Cc1ccncc1)C(=O)c1cc(COc2c(C)cccc2C)on1", "inhibition": 45.7}, {"smiles": "CC(C)n1cnc2c(N(C)c3cccc(Cl)c3)nc(N(CCO)CCO)nc21", "inhibition": 53.9}, {"smiles": "N#C/C(=N\\Nc1ccc([N+](=O)[O-])cc1)C(N)=S", "inhibition": 130}, {"smiles": "N#C/C(=N\\Nc1ccc(F)cc1)C(=O)C1CC1", "inhibition": 29.1}, {"smiles": "CC(NC(=O)C1c2ccccc2Oc2ccccc21)C1CCCO1", "note": "(stereo unspecified)", "inhibition": -6.34}, {"smiles": "CN(Cc1ccccc1)c1ccc(C(CC(N)=O)NC(=O)c2ccc(Br)cc2)cc1[N+](=O)[O-]", "note": "(stereo unspecified)", "inhibition": 38.3}, {"smiles": "O=C(O)c1ccc(N2C(=O)CSC2=S)cc1", "inhibition": 19}, {"smiles": "CCC(=O)Nc1cc(Cl)ccc1N1CCN(C(=O)CC)CC1", "inhibition": 26.7}, {"smiles": "O=C(CCC(=O)N1CCN(c2ccccc2F)CC1)N1CCN(c2ccc(F)cc2)CC1", "inhibition": 19.3}, {"smiles": "Cc1ccc(Cl)cc1N1CCN(C(=O)Cc2c(C(=O)O)[nH]c3ccc(Cl)cc23)CC1", "inhibition": 49.7}, {"smiles": "NC(N)=N/N=C/c1ccc(Cl)c(Cl)c1", "inhibition": 56.4}, {"smiles": "O=C1OCCC1Sc1nc(-c2ccccc2)cs1", "note": "(stereo unspecified)", "inhibition": 55.7}, {"smiles": "Cc1csc(C(C#N)C(=O)c2cc3ccccc3o2)n1", "note": "(stereo unspecified)", "inhibition": 24.7}, {"smiles": "CC(C)n1c(=S)[nH]c2cc(C(F)(F)F)ccc21", "inhibition": 44.1}, {"smiles": "Cc1noc(NC(=O)c2c(-c3c(Cl)cccc3Cl)noc2C)c1[N+](=O)[O-]", "inhibition": 39.3}, {"smiles": "CCCCNS(=O)(=O)c1ccc(NC(=O)c2c(-c3ccccc3Cl)noc2C)cc1", "inhibition": 29.5}, {"smiles": "Cc1cc(C)cc(OCC(O)CN2CCC(CN3C(=O)c4cccc5cccc(c45)C3=O)CC2)c1", "note": "(stereo unspecified)", "inhibition": 36.8}]}]}
